# Measured values published in PubChem BioAssay (NCATS).
# A number with no mark means an inactive call. Results filed as inconclusive are left out. A call without a number means that no potency is given here. Calls of active or inactive are those of the source. Unless noted, calls come from the whole dose curve; as a rule, active = well fitted curve in the direction sought with a large enough effect; inconclusive = small, poorly fitted or top-dose-only effect, or another doubt; inactive = no such curve, though single readings can be large; an effect the other way counts as inactive or inconclusive.
# How the values were obtained:
# [1] = molecular target: Glucocorticoid receptor (Homo sapiens) (UniProt P04150); assay: GR-GFP Redistribution (AID 450;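 active = compounds whose dose series gives a full or clear partial fitted curve of increased nuclear translocation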; note: potency is the fitted concentration of half-maximal effect); details: U2OS GR-GFP nuclear translocation, laser cytometry, 2 h
# [2] = molecular target: Glucocorticoid receptor (Homo sapiens) (UniProt P04150); assay: GR-EFC Redistribution (AID 451; calls by dose curve; note: potency is the fitted concentration of half-maximal effect); details: CHO-K1 GR-EFC translocation, beta-gal luminescence, 2 h
# How it was run: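 CHO-K1 cells expressing nuclear EA and GR-ED fragments of b-gal; compounds titrated up to 46 uM final, 2 h at 37 C. GR nuclear translocation read as complemented b-gal luminescence after 1 h RT detection.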
# [3] = molecular target: 3',5'-cyclic-AMP phosphodiesterase 4B (Homo sapiens) (UniProt Q07343); assay: qHTS Assay for Inhibitors of PDE-IV (AID 607; active = well fitted activation curve with a large enough effect in the main read-out, with a control signal flat, not every such curve was filed as active); details: HEK293 ACTOne CNG channel cells, membrane potential fluorescence; series mostly up to 22.9 µM
# How it was run: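 The readout is membrane depolarisation from a cAMP-sensing CNG channel, detected with a potential dye at ex 535/em 590. Cells were HEK293-derived (endogenous PDE-IV) at 1000 cells/well, titrated up to 22.9 uM final.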
# [4] = molecular target: Cytochrome P450 3A4 (Homo sapiens) (UniProt P08684); assay: qHTS Assay for Activators of Cytochrome P450 3A4 (AID 885); details: recombinant CYP3A4, Luciferin-PPXE luminescence, 60 min; series mostly up to 57.1 µM; note: nearly all actives have a fitted effect of over 65% in size
# How it was run: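 Activators are scored by enhanced luminescence from CYP3A4 conversion of luciferin-PPXE (25uM, equal to KM) to luciferin, after 60 min at RT with an NADPH-regenerating system.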
# [5] = Primary qHTS for small molecule stabilizers of the endoplasmic reticulum resident proteome: Secreted ER Calcium Modulated Protein (SERCaMP) assay (AID 1508630); details: SH-SY5Y GLuc-SERCaMP (Gaussia luciferase released on ER calcium loss) secretion, thapsigargin, luminescence; series mostly up to 38.4 µM
# How it was run: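 The SH-SY5Y reporter protocol was run at 3 concentrations up to 38.3 uM (primary) or 11 concentrations (follow-up): 16 h compound, 100 nM thapsigargin for 4 h, then extracellular luciferase luminescence.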
# [6] = molecular target: Rap guanine nucleotide exchange factor 3 (Homo sapiens) (UniProt O95398); assay: Confirmatory qHTS for antagonist of cAMP-regulated guanine nucleotide exchange factor 3 (EPAC1) (AID 1645880); details: EPAC1 Rap1B-BODIPY-GDP exchange, fluorescence; series mostly up to 115 µM; note: nearly all actives have a fitted effect of over 55% in size; note: potency is the fitted concentration of half-maximal effect
# How it was run: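 Released BODIPY-GDP fluoresces less than Rap1-bound BODIPY-GDP; the signal is followed at 480/540 nm at 5-min intervals over 30 min, after 5 min at room temperature. Reactions contain 100 nM EPAC1, 250 nM RAP1B-BODIPY-GDP and 50 uM GDP; results are normalized to ATA and DMSO.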
# [7] = molecular target: Rap guanine nucleotide exchange factor 3 (Homo sapiens) (UniProt O95398); assay: Confirmatory qHTS for agonist of cAMP-regulated guanine nucleotide exchange factor 3 (EPAC1) (AID 1645881); details: EPAC1 Rap1B BODIPY-GDP exchange fluorescence; series mostly up to 154 µM;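 note: EPAC1 catalysed release of BODIPY-GDP from Rap1B seen as fluorescence loss; nearly all actives have a fitted effect of over 75% in size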
# [8] = molecular target: Rap guanine nucleotide exchange factor 4 (Homo sapiens) (UniProt Q8WZA2); assay: Confirmatory qHTS for agonist of cAMP-regulated guanine nucleotide exchange factor 4 (EPAC2) (AID 1645884); details: EPAC2 GEF activity, Rap1B-BODIPY-GDP fluorescence; series mostly up to 154 µM;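 note: nucleotide exchange releases bodipy-GDP from Rap1 and this lowers its fluorescence; nearly all actives have a fitted effect of over 65% in size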; note: potency is the fitted concentration of half-maximal effect
# [9] = molecular target: Lysosomal acid glucosylceramidase (Homo sapiens) (UniProt P04062); assay: Glucocerebrosidase-p2 (AID 348; in the data active = potency below about 10 µM; note: potency is the fitted concentration of half-maximal effect); details: purified GBA, blue fluorogenic substrate, 40 min
# How it was run: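 Normal human glucocerebrosidase (0.2 nM) with blue fluorogenic substrate (80 uM final) in citrate/phosphate pH 5.9 with 10mM sodium taurocholate, 0.01% tween-20; 40 min RT, NaOH/glycine stop; fluorescence Ex 365/Em 440; AC50 from a titration from 0.6 nM upwards.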
# [10] = AP1 Signaling Pathway (AID 357; active = well fitted curve in either direction with a large enough effect, not every such curve was filed as active); details: ME-180 AP-1-bla reporter, EGF-induced, beta-lactamase ratio, 5 h; at 7.69 µM (top of the series) unless noted
# How it was run: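 Modulation of EGF-driven AP-1 transcription was assessed with a beta-lactamase reporter in ME-180 cells. Compound and EC50 EGF were co-incubated 5 hours at 37 °C before 2.5-hour CCF4 loading at room temperature and dual-emission reading.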
# [11] = NFAT Signaling Pathway (AID 444; active = well fitted curve in either direction with a large enough effect, not every such curve was filed as active;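 note: carbachol stimulus at about its EC50 of 1 µM final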); details: Jurkat NFAT-bla M1, carbachol, beta-lactamase ratio, 5 h; at 7.69 µM (top of the series) unless noted
# How it was run: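 Jurkat cells with NFAT-driven β-lactamase reporter and co-expressed M1 receptor, stimulated with carbachol (final 1 uM, ~EC50), compound titration, 5 h at 37 °C. CCF4 loaded 1 h at RT; 460/530 nm ratio gave %activity and AC50.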
# [12] = molecular target: Rap guanine nucleotide exchange factor 4 (Homo sapiens) (UniProt Q8WZA2); assay: Confirmatory qHTS for antagonist of cAMP-regulated guanine nucleotide exchange factor 4 (EPAC2) (AID 1645885); details: EPAC2 Rap1B-BODIPY-GDP exchange fluorescence, biochemical; series mostly up to 114 µM; note: nearly all actives have a fitted effect of over 25% in size; note: potency is the fitted concentration of half-maximal effect
# [13] = Stat Signaling Pathway (AID 446; active = well fitted curve in either direction with a large enough effect, not every such curve was filed as active;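 note: ME-180 cervical cancer cells given 40 pM IL-6 alongside compound; SIE-controlled beta-lactamase reporter measured as 460/530 nm FRET emission ratio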); details: ME-180 (cervical carcinoma) SIE beta-lactamase reporter, IL-6 stimulated, 5 h; at 7.69 µM (top of the series) unless noted
# How it was run: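 Emission at 460 and 530 nm (excitation 405 nm) reports SIE-controlled beta-lactamase in ME-180 cells. Cells received compound with 40 pM IL-6 for 5 hrs at 37 C; data scaled between 300 pM IL-6 and 125 nM JAK-inhibitor controls.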
# [14] = molecular target: Mitogen-activated protein kinase 10 (Mus musculus) (UniProt Q61831); assay: JNK3 AlphaScreen Assay (AID 530; active = well fitted curve in either direction with a large enough effect, not every such curve was filed as active;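 note: kinase came from lysate of stimulated human HepG2 cells; signal reports phosphorylation of biotinylated GST-cJun 1-79 at Ser73 with 10 µM ATP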); details: JNK3 lysate, c-Jun phosphorylation; series mostly up to 57.1 µM
# How it was run: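 Activity was read by AlphaScreen after JNK3-containing HepG2 lysate (cytokine pre-activated) phosphorylated biotinylated GST-cJun with 10 uM ATP at room temperature. Phospho-Ser73 cJun antibody with Protein-A acceptor beads provided detection.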
# [15] = molecular target: Dual specificity protein kinase CLK4 (Homo sapiens) (UniProt Q9HAZ1); assay: qHTS Assay for Inhibitors of CDC-like Kinase 4 (Kinase-Glo Assay) (AID 1770); details: recombinant Clk4, Kinase-Glo ATP depletion luminescence; series mostly up to 66.7 µM; note: nearly all actives have a fitted effect of over 65% in size; note: potency is the fitted concentration of half-maximal effect
# How it was run: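 Recombinant human Clk4 (25 nM) phosphorylated RS repeat peptide (100 uM) with 1 uM ATP in Tris pH 7.5/MgCl2/EGTA/DTT/Triton buffer for 4.5 h at room temperature. Residual ATP was quantified by Kinase-Glo luciferase luminescence.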
# [16] = molecular target: Dual specificity protein kinase CLK4 (Homo sapiens) (UniProt Q9HAZ1); assay: qHTS Assay for Inhibitors of CDC-like Kinase 4 (ADP-Glo Assay) (AID 1771); details: recombinant CLK4, ADP-Glo luminescence; series mostly up to 80 µM; note: nearly all actives have a fitted effect of over 70% in size; note: potency is the fitted concentration of half-maximal effect
# How it was run: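 ADP production was read by ADP-Glo luminescence after residual ATP depletion, following 1 h room-temperature reaction of 25 nM Clk4, 1 uM ATP and 100 uM RS peptide with MgCl2, EGTA, DTT and Triton X-100.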
# [17] = molecular target: Dual specificity protein kinase CLK4 (Homo sapiens) (UniProt Q9HAZ1); assay: qHTS Assay for Inhibitors of CDC-like Kinase 4 (ADP-FP Assay) (AID 1795); details: Transcreener ADP fluorescence polarization; series mostly up to 50 µM; note: nearly all actives have a fitted effect of over 60% in size; note: potency is the fitted concentration of half-maximal effect
# How it was run: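 Recombinant human Clk4 (6.25 nM) phosphorylated RS repeat peptide (100 uM) with 1 uM ATP in Tris pH 7.5/MgCl2/EGTA/DTT/Triton buffer for one hour. ADP was quantified by Transcreener competitive fluorescence polarization against an ADP calibration curve.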
# [18] = molecular target: Ubiquitin carboxyl-terminal hydrolase 1 (Homo sapiens) (UniProt O94782); assay: Inhibitors of USP1/UAF1: Pilot qHTS (AID 504865); details: purified USP1/UAF1, Ub-rhodamine cleavage fluorescence; series mostly up to 54.9 µM;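 note: rhodamine fluorescence freed from ubiquitin-rhodamine substrate followed over time; top concentration of the series differs between compounds; nearly all actives have a fitted effect of over 35% in size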
# How it was run: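 USP1/UAF1 complex (1nM) preincubated with compound 15 min at room temperature, then Ub-Rho substrate (150nM final) added. Fluorescence read kinetically at 480/540 nm, 6 reads every 60 seconds. Buffer: 50mM HEPES pH 7.8, 0.5mM EDTA, 0.1 mg/ml BSA, 1mM TCEP, 0.01% Tween-20.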
# [19] = molecular target: Cytochrome P450 1A2 (Homo sapiens) (UniProt P05177); assay: p450-cyp1a2 (AID 410; calls by dose curve; note: potency is the fitted concentration of half-maximal effect); details: recombinant CYP1A2, luciferin-ME demethylation, luminescence; series mostly up to 57 µM
# How it was run: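 Luminescent demethylation readout: Luciferin-ME (100uM, equal to Km) turned over by 20nM CYP1A2 for 60 min at room temperature after NADPH regeneration addition, following 10 min compound preincubation. Normalization used 57 uM furafylline as full inhibition.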
# 3',5'-cyclic-AMP phosphodiesterase 4B (Homo sapiens), sequence (Q07343 whole entry, looked up): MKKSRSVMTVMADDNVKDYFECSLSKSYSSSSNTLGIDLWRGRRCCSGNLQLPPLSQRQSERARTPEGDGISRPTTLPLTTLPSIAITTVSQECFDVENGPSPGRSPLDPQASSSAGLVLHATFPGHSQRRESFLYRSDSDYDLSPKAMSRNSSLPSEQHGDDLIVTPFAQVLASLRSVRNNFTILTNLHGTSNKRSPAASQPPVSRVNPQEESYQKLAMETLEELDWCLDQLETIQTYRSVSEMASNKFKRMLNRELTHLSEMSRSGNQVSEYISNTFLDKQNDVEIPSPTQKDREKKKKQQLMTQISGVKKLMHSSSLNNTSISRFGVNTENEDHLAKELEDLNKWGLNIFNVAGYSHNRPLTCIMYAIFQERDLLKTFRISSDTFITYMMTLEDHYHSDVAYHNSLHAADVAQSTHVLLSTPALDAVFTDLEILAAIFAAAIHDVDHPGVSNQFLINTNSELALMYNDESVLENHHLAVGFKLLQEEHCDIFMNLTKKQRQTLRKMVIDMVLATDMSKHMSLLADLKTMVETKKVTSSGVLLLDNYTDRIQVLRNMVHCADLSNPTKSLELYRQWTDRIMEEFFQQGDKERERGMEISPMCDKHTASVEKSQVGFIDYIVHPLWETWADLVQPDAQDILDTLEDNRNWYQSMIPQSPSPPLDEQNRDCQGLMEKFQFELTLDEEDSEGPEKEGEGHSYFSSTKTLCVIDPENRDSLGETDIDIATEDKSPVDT
# Cytochrome P450 3A4 (Homo sapiens), sequence (P08684 whole entry, looked up): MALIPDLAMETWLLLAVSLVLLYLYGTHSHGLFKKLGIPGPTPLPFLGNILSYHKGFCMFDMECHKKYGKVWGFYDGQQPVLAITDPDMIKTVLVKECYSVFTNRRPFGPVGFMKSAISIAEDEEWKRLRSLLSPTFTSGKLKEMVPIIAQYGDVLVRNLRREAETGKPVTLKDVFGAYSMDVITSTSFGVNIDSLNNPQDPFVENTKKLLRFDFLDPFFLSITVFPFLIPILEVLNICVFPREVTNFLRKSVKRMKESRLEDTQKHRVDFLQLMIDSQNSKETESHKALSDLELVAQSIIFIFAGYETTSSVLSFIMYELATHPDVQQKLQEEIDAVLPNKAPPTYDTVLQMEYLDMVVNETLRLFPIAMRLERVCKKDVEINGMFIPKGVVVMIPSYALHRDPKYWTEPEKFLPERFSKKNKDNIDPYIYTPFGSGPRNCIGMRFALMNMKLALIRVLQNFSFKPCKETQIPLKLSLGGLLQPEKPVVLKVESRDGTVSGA
# Glucocorticoid receptor (Homo sapiens), sequence (P04150 whole entry, looked up, the tested form may be a part): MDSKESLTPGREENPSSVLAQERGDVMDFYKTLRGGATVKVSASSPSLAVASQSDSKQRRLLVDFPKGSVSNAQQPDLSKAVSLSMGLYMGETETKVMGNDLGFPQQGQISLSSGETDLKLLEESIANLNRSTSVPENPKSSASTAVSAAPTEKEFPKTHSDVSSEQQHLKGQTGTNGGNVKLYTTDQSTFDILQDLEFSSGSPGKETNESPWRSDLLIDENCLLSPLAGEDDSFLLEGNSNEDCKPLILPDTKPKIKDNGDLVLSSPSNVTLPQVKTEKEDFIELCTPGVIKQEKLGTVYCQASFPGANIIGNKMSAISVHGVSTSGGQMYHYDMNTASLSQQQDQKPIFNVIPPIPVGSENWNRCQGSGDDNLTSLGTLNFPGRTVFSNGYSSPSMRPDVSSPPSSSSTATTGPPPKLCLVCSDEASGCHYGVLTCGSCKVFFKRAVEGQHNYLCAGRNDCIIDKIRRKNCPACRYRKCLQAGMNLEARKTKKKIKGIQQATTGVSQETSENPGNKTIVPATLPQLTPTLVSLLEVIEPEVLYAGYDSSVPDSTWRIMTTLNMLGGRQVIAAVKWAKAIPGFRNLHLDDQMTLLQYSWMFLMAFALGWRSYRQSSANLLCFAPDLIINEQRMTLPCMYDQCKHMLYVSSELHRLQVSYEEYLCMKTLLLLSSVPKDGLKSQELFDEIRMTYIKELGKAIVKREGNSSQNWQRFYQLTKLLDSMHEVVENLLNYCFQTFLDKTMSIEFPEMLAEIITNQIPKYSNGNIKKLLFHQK
# Dual specificity protein kinase CLK4 (Homo sapiens), sequence (Q9HAZ1 whole entry, looked up): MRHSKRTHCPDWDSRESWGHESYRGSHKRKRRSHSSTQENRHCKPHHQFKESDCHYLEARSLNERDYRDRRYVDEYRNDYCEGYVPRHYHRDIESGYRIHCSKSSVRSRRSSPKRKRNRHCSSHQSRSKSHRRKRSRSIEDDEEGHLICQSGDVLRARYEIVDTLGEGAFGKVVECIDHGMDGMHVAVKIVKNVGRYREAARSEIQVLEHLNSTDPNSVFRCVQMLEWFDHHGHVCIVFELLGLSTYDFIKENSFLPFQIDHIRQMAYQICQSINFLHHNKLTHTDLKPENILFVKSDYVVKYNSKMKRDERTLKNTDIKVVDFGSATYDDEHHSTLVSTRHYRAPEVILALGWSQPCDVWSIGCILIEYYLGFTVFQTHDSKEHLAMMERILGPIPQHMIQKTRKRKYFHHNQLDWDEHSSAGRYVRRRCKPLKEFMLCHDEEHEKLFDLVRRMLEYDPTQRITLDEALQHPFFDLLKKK
# Cytochrome P450 1A2 (Homo sapiens), sequence (P05177 whole entry, looked up): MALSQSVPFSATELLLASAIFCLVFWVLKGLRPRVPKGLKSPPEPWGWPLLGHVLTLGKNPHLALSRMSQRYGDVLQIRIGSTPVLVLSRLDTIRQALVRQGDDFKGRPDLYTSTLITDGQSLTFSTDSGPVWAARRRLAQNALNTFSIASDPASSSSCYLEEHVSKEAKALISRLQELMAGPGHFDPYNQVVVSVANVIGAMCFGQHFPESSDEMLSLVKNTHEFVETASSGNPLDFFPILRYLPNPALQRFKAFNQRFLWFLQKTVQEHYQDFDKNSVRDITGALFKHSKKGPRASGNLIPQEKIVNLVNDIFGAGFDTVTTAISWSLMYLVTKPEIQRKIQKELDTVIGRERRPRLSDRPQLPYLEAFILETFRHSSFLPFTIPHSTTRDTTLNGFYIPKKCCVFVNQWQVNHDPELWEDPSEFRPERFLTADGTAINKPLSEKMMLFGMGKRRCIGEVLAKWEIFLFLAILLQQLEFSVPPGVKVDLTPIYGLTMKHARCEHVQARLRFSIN
# Rap guanine nucleotide exchange factor 4 (Homo sapiens), sequence (Q8WZA2 whole entry, looked up): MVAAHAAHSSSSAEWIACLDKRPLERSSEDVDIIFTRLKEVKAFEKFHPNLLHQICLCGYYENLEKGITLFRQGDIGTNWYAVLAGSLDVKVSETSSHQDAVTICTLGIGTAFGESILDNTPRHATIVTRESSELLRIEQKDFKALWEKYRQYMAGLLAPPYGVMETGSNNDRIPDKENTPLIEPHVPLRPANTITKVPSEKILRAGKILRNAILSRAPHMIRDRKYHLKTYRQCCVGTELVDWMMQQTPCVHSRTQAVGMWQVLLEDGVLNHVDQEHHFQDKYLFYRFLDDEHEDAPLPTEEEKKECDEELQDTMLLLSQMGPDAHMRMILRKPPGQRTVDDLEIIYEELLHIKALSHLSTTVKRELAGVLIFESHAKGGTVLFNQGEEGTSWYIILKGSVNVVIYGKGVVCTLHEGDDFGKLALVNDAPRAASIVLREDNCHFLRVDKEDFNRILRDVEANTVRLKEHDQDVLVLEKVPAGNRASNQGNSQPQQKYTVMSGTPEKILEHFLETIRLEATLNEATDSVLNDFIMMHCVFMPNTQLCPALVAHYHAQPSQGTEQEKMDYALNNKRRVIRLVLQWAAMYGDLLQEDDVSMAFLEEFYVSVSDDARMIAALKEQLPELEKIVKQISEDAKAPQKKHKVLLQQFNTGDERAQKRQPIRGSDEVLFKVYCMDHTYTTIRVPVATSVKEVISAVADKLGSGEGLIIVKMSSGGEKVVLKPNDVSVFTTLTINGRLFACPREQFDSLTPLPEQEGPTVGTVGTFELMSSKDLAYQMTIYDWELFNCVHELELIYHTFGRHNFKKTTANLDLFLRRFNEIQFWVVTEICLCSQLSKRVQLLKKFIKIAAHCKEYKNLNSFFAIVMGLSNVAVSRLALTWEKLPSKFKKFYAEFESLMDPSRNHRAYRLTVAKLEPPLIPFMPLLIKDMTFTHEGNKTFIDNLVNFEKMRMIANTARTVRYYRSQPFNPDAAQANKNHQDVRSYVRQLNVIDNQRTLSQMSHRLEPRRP
# Lysosomal acid glucosylceramidase (Homo sapiens), sequence (P04062 whole entry, looked up): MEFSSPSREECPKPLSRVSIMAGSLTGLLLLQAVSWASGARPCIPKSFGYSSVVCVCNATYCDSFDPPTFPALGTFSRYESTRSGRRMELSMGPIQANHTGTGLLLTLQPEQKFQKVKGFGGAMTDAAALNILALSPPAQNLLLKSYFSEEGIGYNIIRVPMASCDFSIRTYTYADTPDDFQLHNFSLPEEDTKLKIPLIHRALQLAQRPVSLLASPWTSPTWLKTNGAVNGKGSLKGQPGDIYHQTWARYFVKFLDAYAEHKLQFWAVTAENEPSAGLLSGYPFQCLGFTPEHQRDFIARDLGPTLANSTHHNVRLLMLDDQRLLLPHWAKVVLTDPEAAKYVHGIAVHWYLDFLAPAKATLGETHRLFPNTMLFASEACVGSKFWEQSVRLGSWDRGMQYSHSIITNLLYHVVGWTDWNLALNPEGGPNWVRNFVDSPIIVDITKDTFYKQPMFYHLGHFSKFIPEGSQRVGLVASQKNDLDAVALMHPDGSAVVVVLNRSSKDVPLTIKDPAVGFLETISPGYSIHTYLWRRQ
SMILES,Potency [1] [µM],Potency [2] [µM],Potency [3],Potency [4],outcome [5],Potency [6],Potency [7],Potency [8],Potency [9] [µM],"activity change, negative = inhibition [10] [%]","activity change, negative = inhibition [11] [%]",Potency [12],"activity, negative = inhibition [13] [%]",Potency [14],Potency [15],Potency [16],Potency [17],Potency [18],Potency [19]
N#C/C(=C\c1ccc(O)c(O)c1)C(=O)OCCc1cccs1,> 46,> 46,inactive,inactive,inactive,12.5 µM (active),inactive,inactive,,,,,,,,,,,
CN(C)c1ncc2nc(-c3cccs3)c(=O)n(C3CC3)c2n1,> 9.22,> 46,,,inactive,inactive,,19.9 µM (active),> 11.4,6.37,19.8,inactive,,,,,,,
Cn1cc(-c2nc3cnc(N4CCOCC4)nc3n(CCC#N)c2=O)c2ccccc21,> 9.22,> 46,inactive,inactive,inactive,inactive,,,> 11.4,-11.7,-7.6,inactive,-5.04,inactive,inactive,inactive,inactive,inactive,
COc1cccc(-c2nc(NCc3ccc(OC)cc3OC)c3ccccc3n2)c1,> 46,> 46,,,inactive,,inactive,inactive,,-5.61,-23.1,,-8.78,inactive,inactive,inactive,inactive,,
COc1ccc(C(=O)N2CCC3(CCCN(Cc4cc(C(F)(F)F)cc(C(F)(F)F)c4)C3)CC2)cc1,,> 46,inactive,inactive,inactive,,inactive,inactive,> 11.4,,-13.8,,-8.85,inactive,,,,,inactive
c1csc(CNc2ccnc(-c3ccc4c(c3)OCO4)n2)c1,> 46,> 46,,inactive,inactive,inactive,,,,,11.2,inactive,-12.2,inactive,,,,inactive,0.316 µM (active)
COc1ccc(Oc2ncc3ncc(=O)n(Cc4ccc(F)cc4)c3n2)cc1,> 9.22,> 46,,,inactive,inactive,inactive,,> 11.4,-18.4,,,-0.377,inactive,,,,,
COc1c(O)cc2oc3cc(O)c(CC=C(C)C)c(O)c3c(=O)c2c1CC=C(C)C,,> 20.6,inactive,inactive,inactive,,,,,,,,,inactive,,,,,31.6 µM (active)
COc1ccc(-c2nc3cnc(Nc4ccccc4)nc3n(CCC#N)c2=O)cc1,,> 46,,,inactive,inactive,,70.6 µM (active),> 11.4,-3.18,,inactive,-4.64,inactive,,,,,0.501 µM (active)
COc1ccc(C(=O)N2CCC3(CCCN(c4cccc(-c5ccccc5)c4)C3)CC2)cc1,,> 46,inactive,,inactive,inactive,,,> 11.4,11.7,,inactive,1.07,inactive,,,,,
COc1ccc(-n2c(=O)c(-c3cccs3)nc3cnc(Nc4cccc(OC)c4)nc32)cc1,,> 46,,inactive,inactive,inactive,,,> 11.4,-24.6,,inactive,-11,inactive,,,,,inactive
C=CC(C)(C)c1c2c(c(O)c3c(=O)c4ccc(O)c(O)c4oc13)C=CC(C)(C)O2,,,,,inactive,,inactive,inactive,,,,,,,,,,,
COc1ccccc1-c1ccc2ncnc(N(C)Cc3ccco3)c2c1,> 46,> 46,,,inactive,,inactive,inactive,> 11.4,10.4,-26.4,39.3 µM (active),-6.49,inactive,8.91 µM (active),14.1 µM (active),2.82 µM (active),inactive,
Cn1c(=O)c(-c2ccccc2)nc2cnc(Nc3ccccc3)nc21,> 9.22,> 46,,,inactive,,,,> 11.4,6.58,-7.03,,8.87,inactive,inactive,inactive,inactive,inactive,15.8 µM (active)
COc1cccc(-c2nccc(NCc3cccs3)n2)c1,> 46,> 46,inactive,inactive,inactive,,inactive,inactive,> 11.4,-9.78,15.4,62.2 µM (active),-0.369,inactive,8.91 µM (active),8.91 µM (active),10 µM (active),,0.2 µM (active)
O=c1c(-c2cc(F)cc(F)c2)nc2cnc(N3CCOCC3)nc2n1-c1ccccc1,> 9.22,> 46,inactive,,inactive,inactive,,,> 11.4,,,inactive,,inactive,,,,,5.01 µM (active)
